USP2a inh: blocks human ubiquitin-specific protease USP2a; O75604; AID 463254; USP2 core, Ub-CHOP2 coupled fluorogenic reporter, 485/531; Potency, µM (titrated, usually from 38.3 µM), inactives show at the highest dose activity change, negative = inhibition, most hits filed as inhibitors; 0.01% of 330,000 active;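 further: potency means the concentration at half of the fitted maximal effect; plate controls were DMSO wells for no effect and full inhibition by NEM control for full effect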
Target sequence (O75604 whole entry, looked up): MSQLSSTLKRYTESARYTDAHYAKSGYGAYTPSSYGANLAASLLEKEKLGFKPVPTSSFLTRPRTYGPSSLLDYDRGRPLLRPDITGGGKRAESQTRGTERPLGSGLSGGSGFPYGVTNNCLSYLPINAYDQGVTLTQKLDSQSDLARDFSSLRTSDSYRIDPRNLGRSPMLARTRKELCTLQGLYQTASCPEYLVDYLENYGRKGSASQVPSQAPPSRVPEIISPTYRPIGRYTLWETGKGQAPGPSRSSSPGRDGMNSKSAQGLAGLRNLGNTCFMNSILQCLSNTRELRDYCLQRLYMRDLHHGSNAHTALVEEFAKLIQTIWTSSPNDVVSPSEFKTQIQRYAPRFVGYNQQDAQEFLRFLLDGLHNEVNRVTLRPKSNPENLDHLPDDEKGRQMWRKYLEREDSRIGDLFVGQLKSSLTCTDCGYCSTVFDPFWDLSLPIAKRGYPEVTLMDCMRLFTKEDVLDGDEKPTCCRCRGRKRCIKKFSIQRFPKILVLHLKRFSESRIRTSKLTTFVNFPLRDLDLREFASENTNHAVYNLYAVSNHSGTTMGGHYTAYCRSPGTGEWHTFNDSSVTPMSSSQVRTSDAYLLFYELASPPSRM
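USP2 core (10nM final) preincubated 30min RT with compound in 20mM Tris-HCl pH 8.0, 2mM CaCl2, 2mM beta-mercaptoethanol, 0.05% CHAPS; 25nM Ub-CHOP2 plus 25nM reporter substrate added, fluorescence (Ex485/Em531) read after 60min.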
VDR inhibitor: blocks the human vitamin D receptor. P11473. 0.93% of 400,000 active. Potency, µM, without a hit: max response, negative = inhibition, usual class: inhibitors. VDR-SRC2-3 peptide fluorescence polarization, 2 h. AID 504847; further: potency means the concentration at half of the fitted maximal effect
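VDR–SRC2-3 interaction, FP format. Cmpds 23 nl via pintool, brief spin, 2 h ambient incubation.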
PLK1 PBD inh: blocks phosphopeptide binding to human PLK1 polo-box domain; P53350; Plk1 PBD binding of FITC phosphopeptide, fluorescence polarization; Potency, µM, without a hit: max response, negative = inhibition, most hits filed as inhibitors; 2.8% of 360,000 active; further: potency means the concentration at half of the fitted maximal effect; series mostly up to about 57 µM; nearly all actives have a fitted effect of over 65% in size
GALK inh: galactokinase (human) inhibition; Potency, µM (titrated, usually from 57.5 µM), inactives show at the top dose activity change, negative = inhibition, actives largely listed as inhibitors; Purified GALK, Kinase-Glo residual ATP luminescence; 0.007% of 270,000 active; further: potency means the concentration at half of the fitted maximal effect
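Human GALK (5 nM) with 35 uM ATP and 100 uM galactose in 20 mM HEPES pH 8.0, 5 mM MgCl2, 60 mM NaCl, 1 mM DTT, 0.01% BSA. After 1 h at room temperature, leftover ATP was read by Kinase-Glo Plus luminescence.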
USP1-UAF1 inh: inhibitors of human USP1/UAF1 deubiquitinase. recombinant USP1/UAF1, Ub-Rhodamine cleavage fluorescence. 0.23% of 390,000 active. AID 743255. Potency, µM (top dose mostly 57.1 µM), for inactives: at the highest dose activity change, negative = inhibition, usual class: inhibitors. O94782; further: potency means the concentration at half of the fitted maximal effect; nearly all actives have a fitted effect of over 60% in size
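1 nM enzyme complex + cpd, 15 min RT; start with Ub-Rho 150nM final; kinetic fluorescence ex 480/em 540, 6 reads q60 s. Buffer 50mM HEPES pH 7.8, 0.5mM EDTA, 0.1 mg/ml BSA, 1mM TCEP, 0.01% Tween-20.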
FBPA coupling cs: counter-screen for Giardia aldolase inhibitors: coupling enzyme system; coupling enzyme system counterscreen, AmpLite Red fluorescence; activity change, negative = inhibition, % at 58.2 µM, hits read low; 0.67% of 290,000 active; in the data active means activity change below about -30%
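Final compound at 57.5 uM, incubated 10 min at RT with coupling enzyme reagent (glyceraldehyde-3-phosphate), then 20 min with substrate and AmpLite Red detection. Fluorescence read at 525/598 nm; tests interference with the coupling assay, not aldolase inhibition.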
* = called active by the depositor; ? = inconclusive; / = no result shown; ! = a repeat was not active. Only some compounds are listed: those with a hit (about 3.2% of all), similar ones and a draw of the others. Unless noted, the call rests on the fitted dose curve; in most records, active means well fitted curve in the direction sought with a large enough effect; inconclusive means small, poorly fitted or top-dose-only effect, or another doubt; inactive means no such curve, though single readings can be large; an effect the other way counts as inactive or inconclusive. Unless noted, on the % scale 0 is the no-effect control and ±100 the full control effect.

SMILES	USP2a inh	VDR inhibitor	PLK1 PBD inh	GALK inh	USP1-UAF1 inh	FBPA coupling cs
c1ccc2c(c1)ncn2Cc1nnc2sc(-c3ccc4c(c3)OCO4)nn12	2%	-9%	19µM*	0%	-19%	0
Cc1cc(Cl)c(C)c(S(=O)(=O)Oc2ccccc2NC(=O)CCC(=O)O)c1Cl	1%	4%	2%	/	-1%	/
CC(=O)Nc1ccc(NC2=C(Cl)C(=O)c3ccccc3C2=O)cc1	0%	-2%	-7%	-2%	?	-1
COC(=O)c1ccccc1NC(=O)CN(c1cc(OC)ccc1OC)S(C)(=O)=O	-2%	7%	1%	-3%	-13%	0
Cc1c(C(=O)N2CCCCC2)c(S(=O)(=O)NCc2ccc(Cl)cc2)c(C)n1C	3%	?	24µM*	-2%	-24%	1
CCOC(=O)c1c(C)n(C)c2cc(-c3ccc(C)cc3)c(O)cc12	3%	-17%	-11%	3%	-5%	-2
CCC(=O)Nc1ccc(OCc2nc3ccccc3s2)cc1	3%	?	17µM*	0%	-25%	0
Cc1cc(C)n2c(SCC(=O)NCc3ccc4c(c3)OCO4)nnc2n1	1%	?	24µM*	0%	-11%	-1
Cc1noc(C)c1COC(=O)CCCNC(=O)c1ccc(Cl)cc1	2%	13%	-7%	0%	-14%	-2
CC(=O)c1cccc(NC(=O)c2ccc3c(c2)OCO3)c1	2%	79µM*	24µM*	6%	-8%	-4
Cc1cc(C)c(S(C)(=O)=O)c(=O)[nH]1	2%	11%	-16%	-3%	-12%	2
CC(C)C[C@H]1CN(CCCC[C@H]2CNC(=O)C(=O)N2CCC2CCCCC2)C(=O)C(=O)N1CCC1CCCCC1	/	/	-7%	/	/	/
C/C(=N\NC(=O)C1CC1)c1ccc(N2CCOCC2)cc1	-1%	-4%	-5%	0%	-11%	1
COC(=O)CCC(=O)OC1(C)C(=O)C2=CN(CC3CC3)C(c3ccc(OC)cc3)=CC2=C(Br)C1=O (stereo unspecified)	1%	?	?	0%	32µM*	-32*
O=C(CCCn1c(=O)c2ccccc2n(CC(=O)NCc2ccco2)c1=O)NCc1ccco1	2%	1%	-12%	0%	-4%	1
CCOC(=O)C1CCCN(C2=NC(=O)/C(=C/c3ccc(OC)cc3OC)S2)C1 (stereo unspecified)	0%	?	19µM*	0%	-25%	1
Cc1ccc(NS(=O)(=O)c2ccccc2F)cc1S(=O)(=O)N1CCCCC1	0%	-7%	-6%	/	-21%	/
Clc1ccc(Sc2oc(/C=N/n3cnnc3)cc2Br)cc1	2%	-15%	-9%	5%	3%	0
COCCCNc1nc2c(c(=O)[nH]c(=O)n2C)n1CC(O)COc1ccccc1 (stereo unspecified)	0%	-9%	-4%	3%	7%	-2
CC(C)(C)C(=O)Nc1nc2c(s1)COc1ccccc1-2	4%	?	-18%	-3%	-31%	-6
Cc1ccc(NC(=S)Nc2cccc3cnccc23)c(C)c1	1%	-2%	?	4%	-14%	-36*
COc1ccc(Cc2nnc(NS(=O)(=O)c3ccc(NC(C)=O)cc3)s2)cc1	-1%	-2%	-13%	0%	-5%	12
CCCCNC(=O)Nc1cc(C(F)(F)F)c[nH]c1=O	-1%	-8%	-2%	-5%	-22%	-43*
COC(=O)C1=C(N)OC2=C(C(=O)CCC2)C1c1cccs1 (stereo unspecified)	-2%	-17%	-29%	0%	-3%	-15
C#CCSc1nc2ccccc2c(=O)n1CC=C	/	-16%	/	/	/	/
SMILES	USP2a inh	VDR inhibitor	PLK1 PBD inh	GALK inh	USP1-UAF1 inh	FBPA coupling cs
CN(C)c1ccc(C(=S)N2CCN(c3ccccc3)CC2)cc1	0%	13%	-5%	-1%	-7%	-1
Cn1cnnc1SCC(=O)NNC(=O)COc1ccc(Cl)cc1	-1%	1%	-4%	-1%	-27%	0
OC(c1ccc(F)c(F)c1)c1nc(-c2ccccc2)cs1 (stereo unspecified)	/	/	-2%	/	/	/
CCOC(=O)c1cnc2ccc(OCC)cc2c1N1CCN(C)CC1	-3%	2%	-10%	0%	-5%	-39*
O=C(CSc1nnc2c(Cl)cc(C(F)(F)F)cn12)NCc1ccc(F)cc1	1%	-4%	-10%	3%	-10%	-2
Cc1ccc(S(=O)(=O)/N=C2/NC(=O)/C(=C/c3ccccc3)S2)cc1	2%	?	?	-18%	-18%	17
COc1ccc(CCNC(=O)CSc2ccc3ccccc3c2)cc1OC	1%	?	-3%	0%	-17%	-2
CCOC1=C2CN(S(=O)(=O)c3ccc(C)cc3)[C@H](c3ccccc3)C[C@H]2n2c(=O)n(-c3ccccc3)c(=O)n2C1	/	/	2%	/	/	/
CCn1c(COc2ccc(C)cc2)nnc1SCc1ccc(C#N)cc1	1%	-4%	-2%	3%	-4%	1
Cc1ccc(S(=O)(=O)Nc2c(O)ccc3ccccc23)cc1	/	32µM*	6.7µM*	/	-13%	/
Cc1cc([N+](=O)[O-])ccc1N	1%	3%	-16%	/	-13%	/
COc1ccc(NC(=S)N/C(=N/CS(=O)(=O)c2ccccc2)c2ccccc2)cc1	5%	-12%	?	0%	-3%	-4
Fc1ccccc1Cn1c2[n+](c3ccc(C(F)(F)F)cc31)CCCCC2	1%	1%	-2%	9%	-6%	0
CCOc1ccccc1OCC(=O)NNC(=S)NC1CCCCC1	0%	-9%	1%	1%	-24%	0
CC(C)(C)NC(=O)COc1coc(CN2CCN(C(=O)c3ccco3)CC2)cc1=O	0%	-8%	-17%	/	-7%	/
Fc1ccc(Nc2nc(-c3ccoc3)nc3ccccc23)cc1	/	16µM*	/	/	/	1
NNC(=O)C(=O)NCCCN1CCOCC1	9%	1%	-3%	1%	-3%	0
O=C(N1CCc2[nH]c3ccccc3c2C1)C(F)(F)F	4%	-7%	38µM*	6%	-10%	-1
CN(C)CCC(=O)c1ccc(Cl)cc1	1%	-24%	4.2µM*	1%	0%	4
COc1ccc(-c2nn(-c3ccccc3)cc2/C=C2/SC(=S)N(CCC(=O)O)C2=O)c(C)c1	1%	?	12µM*	-4%	-19%	5
Cc1c(Cl)cccc1Nc1ccccc1C(=O)O	1%	45µM*!	-24%	-4%	-25%	8
COC(=O)CCC(=O)OC1(C)C(=O)C2=CN(c3ccccc3)C(c3ccc(OC)cc3)=CC2=C(Br)C1=O (stereo unspecified)	/	?	?	/	?	-12
